Source: PubChem BioAssay (Tox21)
Records with an inconclusive call do not appear. A call without a number means that no potency is given here. Active and inactive are the calls of the source. Unless noted, calls come from the whole dose curve.

Key:
[1] = Nuclear factor erythroid 2-related factor 2/antioxidant responsive element (Nrf2/ARE) small molecule agonists: qHTS cell viability counter screen in human keratinocytes (AID 1919968; active = well fitted curve in the direction sought with a large enough effect in the repeat runs; an effect the other way counts as inactive or inconclusive; note: nearly all actives have a fitted effect of over 55% in size)
Method in brief: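 Seed 1,500 KeratinoSens cells per well, then incubate 5 h at 37 C/5% CO2. Add compounds in DMSO and incubate 23 h. Add CellTiter-Fluor, wait 1 h and read fluorescence.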

[2] = Nuclear factor erythroid 2-related factor 2/antioxidant responsive element (Nrf2/ARE) small molecule agonists: luciferase reporter gene qHTS assay in human keratinocytes (AID 1919969); note: nearly all actives have a fitted effect of over 35% in size
[3] = target: Gonadotropin-releasing hormone receptor (Homo sapiens) (UniProt P30968); test: Human gonadotropin-releasing hormone receptor (GnRHR) small molecule agonists, calcium flux assay in GnRHR-HEK293 cells (AID 1920063); note: nearly all actives have a fitted effect of over 35% in size
Method in brief: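 Cells: HEK293 stably expressing human GnRHR. Steps: overnight (18 h) culture, 1 h calcium dye loading at 37 C, compound addition, kinetic fluorescence read at 480/540 nm. Each compound tested at 15 concentrations in triplicate.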

[4] = target: KiSS-1 receptor (Homo sapiens) (UniProt Q969F8); test: Human kisspeptin (KISS1R) small molecule agonists, calcium flux assay in KISS1R-HEK293 cells (AID 1920064; active = well fitted curve in the direction sought with a large enough effect in the repeat runs; an effect the other way counts as inactive or inconclusive)
Method in brief: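 Cells plated and incubated 18 h; dye added, 1 h at 37 C; compounds in DMSO pinned in; signal read at 480/540 nm every second for 3 min. Each compound tested at 15 concentrations in triplicate.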

[5] = G protein-coupled receptor (GPCR) small molecule agonists, calcium flux assay: HEK293 wild type cell line counter screen (AID 1920065)
Method in brief: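 Counter-screen of the Tox21 10K library for non-specific calcium release: dye-loaded cells received compounds in DMSO and were monitored by kinetic fluorescence (480/540 nm, 3 min). Fifteen concentrations, run in triplicate.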

[6] = p53 small molecule agonists, cell-based qHTS assay with human liver microsomes (AID 1963577)
Method in brief: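 Fluorescence of the beta-lactamase reporter in p53RE-bla cells, detected with LiveBLAzer substrate (2 h, room temperature, dark), served as the read-out after 16 h compound exposure at 37 C with human liver microsomes and NADPH, each 0.5 mg/mL final.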

[7] = p53 small molecule agonists, cell-based qHTS assay with rat liver microsomes (AID 1963578)
Method in brief: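 Cells carrying a p53 response element–beta-lactamase reporter were plated and rested 5 h, then dosed with compound in DMSO plus rat liver microsomes and NADPH, each at 0.5 mg/mL final. After 16 h at 37 C, LiveBLAzer substrate was added for 2 h.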

[8] = p53 small molecule agonists, cell-based qHTS assay with human liver microsomes: qHTS cell viability counter screen (AID 1963579); note: nearly all actives have a fitted effect of over 45% in size
Method in brief: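 Cytotoxicity counter screen: p53RE-bla, 4,000 cells/well; 5 h settle, 37 C/5% CO2; cpd + HLM 0.5 mg/mL + NADPH 0.5 mg/mL (final); 16 h, 37 C; CellTiter-Glo, 30 min RT, luminescence.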

[9] = p53 small molecule agonists, cell-based qHTS assay with rat liver microsomes: qHTS cell viability counter screen (AID 1963580); note: nearly all actives have a fitted effect of over 45% in size
Method in brief: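 Intracellular ATP, by CellTiter-Glo luminescence, defines viability. HCT-116 p53RE-bla cells, 4,000 per well, were compound-treated in the presence of rat liver microsomes and NADPH for 16 h at 37 C.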

[10] = p53 small molecule agonists, cell-based qHTS assay: qHTS cell viability counter screen (AID 1963581); note: nearly all actives have a fitted effect of over 45% in size
Method in brief: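 Cells: HCT-116 with p53 response element-driven beta-lactamase. Treatment: 16 h, 37 C, compounds in DMSO. Read: CellTiter-Glo luminescence after 30 min RT.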

[11] = p53 small molecule agonists, cell-based qHTS assay (AID 1963582; active = well fitted activation curve with a large enough effect in the signal ratio in the repeat runs, not every such curve was filed as active; the % refers to the signal ratio)
Method in brief: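 Quantitative HTS in p53RE-bla cells: after a 5 h settling period, compounds delivered in DMSO were left on cells for 16 h at 37 C, and reporter induction was measured as fluorescence following 2 h substrate loading.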

[12] = target: 5-hydroxytryptamine receptor 2A (Homo sapiens) (UniProt P28223); test: 5-hydroxytryptamine receptor 2A (HTR2A) small molecule antagonists, cell-based qHTS assay (AID 1963586); note: nearly all actives have a fitted effect of over 45% in size; note: potency is the fitted concentration of half-maximal effect
Method in brief: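 Antagonist-mode intracellular calcium assay: DOI (4 nM) added after 5 min compound pre-incubation at room temperature to dye-loaded HTR2A-CHO cells. Fluorescence followed for 3 min, sampled every second.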

[13] = target: 5-hydroxytryptamine receptor 2A (Homo sapiens) (UniProt P28223); test: 5-hydroxytryptamine receptor 2A (HTR2A) small molecule agonists, cell-based qHTS assay (AID 1963587); note: nearly all actives have a fitted effect of over 30% in size
Method in brief: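 Kinetic calcium-flux fluorescence (2 min, 1 sec intervals) after compound addition in agonist mode. HTR2A-CHO cells were cultured 18 h, then dye-loaded 1 h at 37 C.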

[14] = target: Muscarinic acetylcholine receptor M1 (Homo sapiens) (UniProt P11229); test: Cholinergic receptor muscarinic 1 (CHRM1) small molecule antagonists, cell-based qHTS assay (AID 1963588); note: nearly all actives have a fitted effect of over 40% in size; note: potency is the fitted concentration of half-maximal effect
Method in brief: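 CHRM1-CHO calcium-flux assay, antagonist mode. Cells were seeded 18 h, dye-loaded 1 h at 37 C and given compound for 5 min at RT, then acetylcholine was added at 50nM. FDSS fluorescence was read 3 min; 15 concentrations, three runs.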

[15] = target: Muscarinic acetylcholine receptor M1 (Homo sapiens) (UniProt P11229); test: Cholinergic receptor muscarinic 1 (CHRM1) small molecule agonists, cell-based qHTS assay (AID 1963589); note: nearly all actives have a fitted effect of over 35% in size
Method in brief: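 Agonist-mode qHTS in CHO cells stably carrying human muscarinic M1. Intracellular calcium is tracked by fluorescence every second after compound transfer; each compound runs at 15 concentrations in three independent runs.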

[16] = cAMP Responsive Elements (CRE) small molecule agonists, cell-based qHTS assay (AID 1963590)
Method in brief: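 Agonist mode qHTS in CRE-bla HEK 293T cells: compounds dosed from DMSO for 3 h at 37 C/5% CO2, followed by LiveBLAzer B/G FRET substrate for 2 h at room temperature.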

[17] = target: Beta-2 adrenergic receptor (Homo sapiens) (UniProt P07550); test: Adrenergic beta2 receptor (ADRB2) small molecule antagonists, cell-based qHTS assay (AID 1963592); note: series mostly up to about 92 µM; nearly all actives have a fitted effect of over 50% in size
Method in brief: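 Cells (CHO, stable ADRB2 overexpression) incubated 18-20hr at 37C; compounds added from DMSO; agonist mix (1nM isoproterenol, 100uM IBMX, 25uM Ro-20-1724) added; 0.5hr RT; d2-cAMP and anti-cAMP-cryptate added; 1hr RT; 665/615 nm read.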

[18] = target: D(2) dopamine receptor (Homo sapiens) (UniProt P14416); test: Dopamine D2 receptor (DRD2) small molecule agonists, cell-based qHTS assay (AID 1963594); note: nearly all actives have a fitted effect of over 35% in size
Method in brief: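 cAMP accumulation in DRD2-HEK293 cells measured by HTRF after 1 h detection; compounds added 10 min before NKH477 (200nM […]) forskolin-analogue stimulation, 30 min at room temperature, with Ro20-1724 present at 0.1 mM final.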

[19] = target: D(2) dopamine receptor (Homo sapiens) (UniProt P14416); test: Dopamine D2 receptor (DRD2) small molecule antagonists, cell-based qHTS assay (AID 1963595; active = well fitted inhibition curve with a large enough effect in the signal ratio in the repeat runs, with a control signal flat; the % refers to the signal ratio)
Method in brief: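 Antagonism was scored as restored cAMP in HEK293-DRD2 cells. These cells were stimulated with 200 nM NKH477 and 12 nM quinpirole for 30 min at room temperature, in the presence of 0.1 mM Ro20-1724.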

Sequence of D(2) dopamine receptor (Homo sapiens) (P14416 whole entry, looked up): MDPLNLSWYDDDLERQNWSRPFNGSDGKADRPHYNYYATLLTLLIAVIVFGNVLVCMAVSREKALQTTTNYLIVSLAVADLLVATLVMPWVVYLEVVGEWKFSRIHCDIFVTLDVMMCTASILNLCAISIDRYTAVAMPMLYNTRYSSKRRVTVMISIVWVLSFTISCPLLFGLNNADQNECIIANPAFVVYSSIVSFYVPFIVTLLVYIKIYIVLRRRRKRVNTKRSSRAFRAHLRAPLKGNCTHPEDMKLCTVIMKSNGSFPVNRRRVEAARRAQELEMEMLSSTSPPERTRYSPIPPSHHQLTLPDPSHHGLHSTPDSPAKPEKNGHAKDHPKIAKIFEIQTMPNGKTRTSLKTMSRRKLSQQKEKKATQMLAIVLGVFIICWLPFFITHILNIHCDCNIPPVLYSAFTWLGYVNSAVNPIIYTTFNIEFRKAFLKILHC
Sequence of KiSS-1 receptor (Homo sapiens) (Q969F8 whole entry, looked up): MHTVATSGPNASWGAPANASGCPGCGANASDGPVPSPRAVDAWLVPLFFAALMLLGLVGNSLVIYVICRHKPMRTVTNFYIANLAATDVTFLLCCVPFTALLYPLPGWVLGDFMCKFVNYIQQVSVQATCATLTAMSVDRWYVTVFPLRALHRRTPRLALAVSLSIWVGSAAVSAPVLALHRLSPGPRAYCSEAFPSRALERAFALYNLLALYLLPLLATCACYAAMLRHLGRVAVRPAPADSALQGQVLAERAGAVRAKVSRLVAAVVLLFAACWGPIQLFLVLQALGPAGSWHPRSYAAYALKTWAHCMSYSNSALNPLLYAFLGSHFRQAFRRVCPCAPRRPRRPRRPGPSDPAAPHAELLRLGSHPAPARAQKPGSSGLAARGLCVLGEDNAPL
Sequence of Beta-2 adrenergic receptor (Homo sapiens) (P07550 whole entry, looked up): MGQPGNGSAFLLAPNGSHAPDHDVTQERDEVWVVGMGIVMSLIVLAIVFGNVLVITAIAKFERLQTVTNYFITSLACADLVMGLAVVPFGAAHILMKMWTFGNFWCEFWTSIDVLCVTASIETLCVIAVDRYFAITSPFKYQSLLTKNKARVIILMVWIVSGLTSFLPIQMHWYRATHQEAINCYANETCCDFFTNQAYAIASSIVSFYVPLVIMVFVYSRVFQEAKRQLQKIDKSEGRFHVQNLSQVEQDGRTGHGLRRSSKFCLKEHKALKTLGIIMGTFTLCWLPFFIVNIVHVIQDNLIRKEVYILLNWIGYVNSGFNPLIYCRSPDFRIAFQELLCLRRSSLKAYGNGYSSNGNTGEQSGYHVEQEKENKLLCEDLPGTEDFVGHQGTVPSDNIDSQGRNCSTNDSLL
Sequence of 5-hydroxytryptamine receptor 2A (Homo sapiens) (P28223 whole entry, looked up): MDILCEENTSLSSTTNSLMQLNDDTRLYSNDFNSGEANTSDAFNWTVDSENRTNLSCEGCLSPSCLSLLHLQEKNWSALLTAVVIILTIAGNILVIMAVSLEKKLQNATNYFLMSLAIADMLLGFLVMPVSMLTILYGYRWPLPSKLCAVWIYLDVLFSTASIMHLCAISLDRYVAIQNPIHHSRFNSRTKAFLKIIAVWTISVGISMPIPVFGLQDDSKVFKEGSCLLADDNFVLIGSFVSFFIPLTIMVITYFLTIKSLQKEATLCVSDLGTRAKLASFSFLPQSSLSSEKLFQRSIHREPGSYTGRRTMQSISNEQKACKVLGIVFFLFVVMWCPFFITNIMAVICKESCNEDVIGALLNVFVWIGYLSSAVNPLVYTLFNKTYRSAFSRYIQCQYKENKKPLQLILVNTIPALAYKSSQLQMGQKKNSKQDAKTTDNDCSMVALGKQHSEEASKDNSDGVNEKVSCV
Sequence of Muscarinic acetylcholine receptor M1 (Homo sapiens) (P11229 whole entry, looked up): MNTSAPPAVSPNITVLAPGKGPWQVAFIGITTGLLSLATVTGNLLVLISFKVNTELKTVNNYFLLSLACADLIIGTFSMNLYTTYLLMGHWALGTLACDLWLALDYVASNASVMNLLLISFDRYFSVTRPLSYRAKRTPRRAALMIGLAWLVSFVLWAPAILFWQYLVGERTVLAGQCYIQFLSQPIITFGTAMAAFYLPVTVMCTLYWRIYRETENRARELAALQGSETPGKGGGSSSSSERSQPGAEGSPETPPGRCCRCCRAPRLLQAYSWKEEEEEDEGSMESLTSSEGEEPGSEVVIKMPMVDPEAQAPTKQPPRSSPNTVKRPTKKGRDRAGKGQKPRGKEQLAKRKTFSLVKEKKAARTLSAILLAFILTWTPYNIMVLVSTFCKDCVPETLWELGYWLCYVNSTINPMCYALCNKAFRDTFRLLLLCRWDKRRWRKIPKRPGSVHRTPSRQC
Sequence of Gonadotropin-releasing hormone receptor (Homo sapiens) (P30968 whole entry, looked up): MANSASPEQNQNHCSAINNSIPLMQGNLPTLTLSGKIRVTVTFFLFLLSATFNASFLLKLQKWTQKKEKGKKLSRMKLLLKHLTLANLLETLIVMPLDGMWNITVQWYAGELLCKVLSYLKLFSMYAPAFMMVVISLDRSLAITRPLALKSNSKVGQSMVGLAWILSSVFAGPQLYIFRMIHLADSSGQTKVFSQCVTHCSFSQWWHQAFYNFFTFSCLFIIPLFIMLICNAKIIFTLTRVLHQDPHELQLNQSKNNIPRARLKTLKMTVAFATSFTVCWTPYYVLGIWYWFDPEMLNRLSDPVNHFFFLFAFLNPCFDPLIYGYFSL

SMILES	Potency [1]	Potency [2]	Potency [3]	outcome [4]	outcome [5]	Potency [6]	Potency [7]	Potency [8]	Potency [9]	Potency [10]	Potency [11]	Potency [12]	Potency [13]	Potency [14]	Potency [15]	Potency [16]	Potency [17]	Potency [18]	Potency [19]
CCC1(C)NC(=O)NC1=O (stereo not drawn)	inactive	inactive	inactive	inactive	inactive	inactive	inactive	inactive	inactive	inactive	inactive	inactive	inactive	inactive	inactive	inactive	inactive	inactive	inactive
CCOC(=O)C(Br)c1ccccc1 (stereo not drawn)	inactive	inactive	inactive	inactive	inactive	inactive	inactive	inactive	inactive	inactive	inactive	inactive	inactive	inactive	inactive	inactive	inactive	inactive	inactive
O=[N+]([O-])c1ccc(CO)cc1	inactive	inactive	inactive	inactive	inactive	inactive	inactive	inactive	inactive	inactive	inactive	inactive	inactive	inactive	inactive	inactive		inactive	inactive
CC1(C)S[C@@H]2[C@H](NC(=O)C(c3ccccc3)S(=O)(=O)O)C(=O)N2[C@H]1C(=O)O (stereo partly drawn)	inactive	inactive	inactive	inactive	inactive	inactive	inactive	inactive	inactive	inactive	inactive	inactive	inactive	inactive	inactive	inactive	inactive	inactive	
CCC(CC)C(=O)O	inactive	inactive	inactive	inactive	inactive	inactive	inactive	inactive	inactive	inactive	inactive	inactive	inactive	inactive	inactive	inactive	inactive		
CCN(CC)CCOc1ccccc1C(=O)CCc1ccccc1	inactive	inactive	inactive	inactive	inactive	inactive	inactive	inactive	inactive	inactive	inactive	1300 nM (active)	inactive	2310 nM (active)	inactive	inactive	inactive	inactive	inactive
CCOC(=O)Cn1c(=O)sc2cccc(Cl)c21	inactive	inactive	inactive	inactive	inactive	inactive	inactive	inactive	inactive	inactive	inactive	inactive	inactive	inactive	inactive	inactive	inactive	inactive	inactive
CNC(=O)c1ccccc1	inactive	inactive	inactive	inactive	inactive	inactive	inactive	inactive	inactive	inactive	inactive	inactive	inactive	inactive	inactive	inactive	inactive	inactive	inactive
